Screening results as filed in PubChem BioAssay.
Only some compounds are listed: those with a hit (about 3.5% of all), similar ones and a draw of the others.
MITF inh: MITF inhibitors, primary screen, biochemical, AlphaScreen, human | Microphthalmia-associated transcription factor (Homo sapiens), O75030 | 650,000 compounds, 0.91% hits | inhibition, % at 2.6 µM | AlphaScreen MITF homodimerization, bead proximity signal | AID 1259374, 2018; in the data active = inhibition above about 50%;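 also: 0% = vehicle wells with protein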
Target sequence (O75030 whole entry, looked up): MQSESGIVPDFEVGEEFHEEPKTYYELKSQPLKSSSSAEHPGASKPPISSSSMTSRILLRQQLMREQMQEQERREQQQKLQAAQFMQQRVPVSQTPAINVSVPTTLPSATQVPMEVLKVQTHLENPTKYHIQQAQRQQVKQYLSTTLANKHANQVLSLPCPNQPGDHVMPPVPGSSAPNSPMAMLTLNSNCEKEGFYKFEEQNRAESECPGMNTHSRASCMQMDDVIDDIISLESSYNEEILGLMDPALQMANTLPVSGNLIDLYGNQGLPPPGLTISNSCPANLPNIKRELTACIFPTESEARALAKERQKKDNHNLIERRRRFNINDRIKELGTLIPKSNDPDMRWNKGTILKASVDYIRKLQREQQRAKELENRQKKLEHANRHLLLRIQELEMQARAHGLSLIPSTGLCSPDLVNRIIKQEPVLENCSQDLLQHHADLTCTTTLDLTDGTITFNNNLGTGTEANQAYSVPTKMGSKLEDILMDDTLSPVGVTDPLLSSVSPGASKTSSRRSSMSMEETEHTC
TEAD-YAP inh: TEAD-YAP interaction inhibition, primary screen, TEAD-YAP interaction inhibitor project, luminescence, HEK-TIYL cells; TEAD-Gal4/YAP UAS-luciferase luminescence; inhibition, % at 9.12 µM; 640,000 compounds, 1.4% hits; AID 1259422, 2018; in the data active = inhibition above about 32%;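 also: 0% = median of test compound wells and 100% = reference inhibitor wells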
FBW7 activator: FBW7 E3 ligase activators, primary screen, biochemical, AlphaScreen, human. F-box/WD repeat-containing protein 7 (Homo sapiens), Q969H0. AlphaScreen FBW7–phospho-cyclin E peptide binding, activator screen. normalized activity (activation), % at 26.1 µM. 650,000 compounds, 0.13% hits. AID 1259310, 2017; in the data active = normalized activity above about 1.9%;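 also: purified mutant Fbw7 with reduced substrate affinity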
GPR151 activ: activators of human GPR151, primary screen, cell-based, PathHunter beta-arrestin, luminescence; G-protein coupled receptor 151 (Homo sapiens), Q8TDV0; PathHunter beta-arrestin GPR151 cells; activation, % at 11.2 µM; 650,000 compounds, 1% hits; AID 1508602, 2020; in the data active = activation above about 4.9%;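 also: 0% = median of compound wells and 100% = cells with positive control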
* hit, by the source's call.

SMILES | MITF inh | TEAD-YAP inh | FBW7 activator | GPR151 activ
CC(C)Oc1ccc(C(=O)NCCC(=O)O)cc1 | 16 | -13 | 0 | 1
Cc1ccccc1C(=O)Nc1ccc(C(=O)OC(C)C)cc1 | 1 | -25 | 0 | -1
Cc1cc(NC(=O)CSc2nc3ccccc3c(=O)[nH]2)no1 | 2 | 55* | 0 | 1
O=C1NC(=O)N(c2cccc(Cl)c2)C(=O)/C1=C/c1ccc(I)o1 | 67* | 9 | 0 | 0
Cc1c(/C=C/C(=O)c2ccc(O)cc2)cnn1C | 0 | 51* | 0 | -1
Cc1ccccc1Cc1c(C)nc2nc(SCC(=O)N3CCC(C)CC3)nn2c1C | -1 | 7 | 0 | 1
O=C(/C=C/c1ccco1)Nc1nnc(Cc2ccc(F)cc2)s1 | 4 | 55* | 0 | 0
CCN(CC)c1ncccc1C(=O)NC1CCCCC1 | -5 | -5 | 0 | 1
COC(=O)c1ccccc1OCCCOc1ccc(C)cc1OC | 13 | -12 | 0 | -2
COc1ccc(CCNc2nc(SCC(=O)N3CCN(c4ccccc4)CC3)nc3ccccc23)cc1OC | 10 | 36* | 1 | 1
COc1ccccc1/C=N/NC(=O)c1ccc(NC(=O)c2ccc(F)cc2)cc1 | 21 | 0 | 0 | 1
COC(=O)CNC(=O)C1CC(=O)N(c2ccc(C)cc2)C1 (stereo unspecified) | 16 | -8 | 0 | -1
COc1ccc(C2CC(=O)C3=C(C2)NC(C)=C(C(=O)OC2CCCC2)C3c2ccccc2F)cc1OC (stereo unspecified) | -16 | 48* | 0 | -1
CCc1ccccc1NC1C=CS(=O)(=O)C1 (stereo unspecified) | 14 | 34* | 0 | 1
CCc1ccccc1NC(=O)c1ccc(NCc2ccc(C)cc2)c([N+](=O)[O-])c1 | 1 | 57* | 0 | 4
C[C@@H]1NC(=O)[C@H]2CN(Cc3cnn(-c4ccc(F)cc4)c3)CCN2C1=O | 10 | 4 | 0 | 0
COC(CNC(=O)c1ccc2c(c1)N=C(C)c1cc(Cl)ccc1S2)OC | -1 | 38* | 0 | 1
COc1ccc(C(=O)Nn2c(SCC(=O)c3ccccc3)nc3ccccc3c2=O)cc1 | -12 | 70* | 0 | 0
OCC1CCCN1c1nc(NCc2nc3ccccc3[nH]2)c2ncn(-c3ccsc3)c2n1 (stereo unspecified) | 25 | 72* | 0 | 0
CCc1nc(SCc2ccncc2)[nH]c(=O)c1C | 3 | -8 | 0 | 4
COc1cc(Nc2nc(-c3ccc(C(N)=O)cc3)nc3c2ncn3Cc2ccc(C(F)(F)F)cc2)cc(OC)c1OC | 3 | 53* | 0 | 1
CCCCSc1nnc2c(n1)OC(c1ccc(Cl)cc1Cl)Nc1ccccc1-2 (stereo unspecified) | 1 | -8 | 0 | 1
Cc1ccc(S(=O)(=O)CC(=O)c2ccccc2Br)cc1 | 10 | 14 | 1 | -1
COC(=O)c1ccc(/C=C/C(=O)c2ccc(F)cc2)cc1 | 0 | -40 | 0 | 3
CCOC(=O)c1c(-c2ccccc2)oc2ccc(NS(=O)(=O)c3ccc(OCC)cc3)cc12 | -22 | 57* | 0 | 0
SMILES | MITF inh | TEAD-YAP inh | FBW7 activator | GPR151 activ
CCOC(=O)/C(C#N)=N/Nc1ccc2c(c1)OCCO2 | 0 | -24 | 0 | -2
CCCCC(=O)Nc1c2c(nn1-c1ccccc1C)CS(=O)(=O)C2 | 8 | -1 | 0 | -1
CN(Cc1ccccc1)C(=O)Cn1cnc2scc(-c3ccccc3)c2c1=O | 6 | 32* | 0 | 3
CS(=O)(=O)N(CC(=O)Nc1ccccc1C(F)(F)F)c1ccc(F)c(Cl)c1 | -7 | 2 | 0 | 0
CSc1ncccc1C(=O)Nc1ccc(F)cc1 | 3 | -8 | 0 | 2
Oc1ccccc1/C=N/c1ccnn1-c1ccccc1 | 9 | 32* | 0 | -9
COc1ccc(C(=O)NCCOc2cc(C)cc(C)c2)cc1OC | 12 | 11 | 0 | -1
